The full data set covers some 8,800 targets. This sample favours those with a hit. About 0.5% of all pairs of compound and target were hits. Values without a mark were called inactive.
Key:
Assay in all cases: log2 fold change, soluble protein after heating vs DMSO (PISA); higher = thermal stabilisation; K562 lysate, 10 uM; active = over 0.2 and 3.5 SD of the protein, either way, in both replicates (recomputed)
lapatinib = compound: CS(=O)(=O)CCNCc1ccc(-c2ccc3ncnc(Nc4ccc(OCc5cccc(F)c5)c(Cl)c4)c3c2)o1 [lapatinib]
In short: (§1)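 Log-two fold change in thermal stability relative to solvent controls is reported from duplicates. For each sample, crude K562 extract from dounce-homogenised pellets in PBS pH 7.4 with 1 mM MgCl2, at 1 mg/mL protein, was treated with 10 μM compound for 30 min. Aliquots heated for 3 min across 48°C-58°C were pooled, brought to 0.5% NP-40 at 4°C and cleared at 21,000xg for 90 min. The supernatant was quantified by TMTpro 16plex LC-MS/MS with channel sums equalised.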

pictilisib = compound: CS(=O)(=O)N1CCN(Cc2cc3nc(-c4cccc5[nH]ncc45)nc(N4CCOCC4)c3s2)CC1 [pictilisib]
In short: as §1

crizotinib = compound: C[C@@H](Oc1cc(-c2cnn(C3CCNCC3)c2)cnc1N)c1c(Cl)ccc(F)c1Cl [crizotinib]
In short: as §1

[1] = compound: C[C@H](C1=CC=C(C=C1)C(=O)NC2=C3C=CNC3=NC=C2)N
In short: as §1

duvelisib = compound: C[C@H](Nc1ncnc2nc[nH]c12)c1cc2cccc(Cl)c2c(=O)n1-c1ccccc1 [duvelisib]
In short: as §1

gandotinib = compound: Cc1cc(Nc2cc(CN3CCOCC3)c3nc(C)c(Cc4ccc(Cl)cc4F)n3n2)n[nH]1 [gandotinib]
In short: as §1

tozasertib = compound: Cc1cc(Nc2cc(N3CCN(C)CC3)nc(Sc3ccc(NC(=O)C4CC4)cc3)n2)n[nH]1 [tozasertib]
In short: as §1

doramapimod = compound: Cc1ccc(-n2nc(C(C)(C)C)cc2NC(=O)Nc2ccc(OCCN3CCOCC3)c3ccccc23)cc1 [doramapimod]
In short: as §1

bafetinib = compound: Cc1ccc(NC(=O)c2ccc(CN3CC[C@H](N(C)C)C3)c(C(F)(F)F)c2)cc1Nc1nccc(-c2cncnc2)n1 [bafetinib]
In short: as §1

[2] = compound: Cc1cccc(CC(=O)N2CCc3c2ccc(-c2cn(C)c4ncnc(N)c24)c3F)n1
In short: as §1

Chain of UniProt P29353 (P29353 whole entry, looked up): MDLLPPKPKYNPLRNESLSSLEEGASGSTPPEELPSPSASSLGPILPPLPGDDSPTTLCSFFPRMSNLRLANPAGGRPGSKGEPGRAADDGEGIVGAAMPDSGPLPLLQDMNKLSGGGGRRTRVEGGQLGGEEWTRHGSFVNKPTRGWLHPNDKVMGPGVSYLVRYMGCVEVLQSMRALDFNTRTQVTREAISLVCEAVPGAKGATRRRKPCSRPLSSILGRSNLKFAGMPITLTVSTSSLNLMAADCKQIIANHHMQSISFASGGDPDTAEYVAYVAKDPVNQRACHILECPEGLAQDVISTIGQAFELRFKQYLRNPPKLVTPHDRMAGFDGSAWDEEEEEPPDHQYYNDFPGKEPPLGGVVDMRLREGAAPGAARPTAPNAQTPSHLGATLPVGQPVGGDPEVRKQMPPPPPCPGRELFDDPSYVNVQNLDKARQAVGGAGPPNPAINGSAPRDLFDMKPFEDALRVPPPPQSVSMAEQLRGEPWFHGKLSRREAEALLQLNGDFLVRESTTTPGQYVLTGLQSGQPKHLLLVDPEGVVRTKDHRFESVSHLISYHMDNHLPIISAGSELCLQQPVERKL
Chain of UniProt Q9Y6J9 (Q9Y6J9 whole entry, looked up): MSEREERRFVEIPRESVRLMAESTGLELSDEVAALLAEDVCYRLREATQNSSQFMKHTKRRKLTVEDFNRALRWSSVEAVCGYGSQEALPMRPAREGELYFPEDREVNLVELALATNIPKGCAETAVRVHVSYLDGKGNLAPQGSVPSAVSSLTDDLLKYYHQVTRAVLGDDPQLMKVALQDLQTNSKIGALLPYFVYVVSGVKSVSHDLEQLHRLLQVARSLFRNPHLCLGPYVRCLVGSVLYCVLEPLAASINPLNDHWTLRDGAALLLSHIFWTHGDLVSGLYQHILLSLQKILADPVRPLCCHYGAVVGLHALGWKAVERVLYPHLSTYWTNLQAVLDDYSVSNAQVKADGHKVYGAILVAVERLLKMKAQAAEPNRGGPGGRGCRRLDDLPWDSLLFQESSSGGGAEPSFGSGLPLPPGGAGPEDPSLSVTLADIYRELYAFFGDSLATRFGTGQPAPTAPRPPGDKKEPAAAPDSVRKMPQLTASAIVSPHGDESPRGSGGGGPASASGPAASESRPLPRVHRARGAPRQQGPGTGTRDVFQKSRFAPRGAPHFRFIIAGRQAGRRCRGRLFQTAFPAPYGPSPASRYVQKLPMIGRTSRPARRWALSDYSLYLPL
Chain of UniProt O15198 (O15198 whole entry, looked up): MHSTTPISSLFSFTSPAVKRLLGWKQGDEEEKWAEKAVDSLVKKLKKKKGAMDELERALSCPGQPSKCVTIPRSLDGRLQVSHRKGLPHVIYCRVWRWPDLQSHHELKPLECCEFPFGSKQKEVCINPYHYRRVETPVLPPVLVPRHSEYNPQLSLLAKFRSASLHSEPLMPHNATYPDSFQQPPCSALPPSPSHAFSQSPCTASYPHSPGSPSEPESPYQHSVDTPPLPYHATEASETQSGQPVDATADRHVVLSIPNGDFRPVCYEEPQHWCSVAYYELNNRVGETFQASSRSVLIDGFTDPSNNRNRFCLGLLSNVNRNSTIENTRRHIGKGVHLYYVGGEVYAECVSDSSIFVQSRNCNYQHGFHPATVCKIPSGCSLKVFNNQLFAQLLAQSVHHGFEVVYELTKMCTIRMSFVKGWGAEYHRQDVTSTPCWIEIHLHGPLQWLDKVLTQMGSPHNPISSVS
Chain of UniProt Q8N1F8 (Q8N1F8 whole entry, looked up): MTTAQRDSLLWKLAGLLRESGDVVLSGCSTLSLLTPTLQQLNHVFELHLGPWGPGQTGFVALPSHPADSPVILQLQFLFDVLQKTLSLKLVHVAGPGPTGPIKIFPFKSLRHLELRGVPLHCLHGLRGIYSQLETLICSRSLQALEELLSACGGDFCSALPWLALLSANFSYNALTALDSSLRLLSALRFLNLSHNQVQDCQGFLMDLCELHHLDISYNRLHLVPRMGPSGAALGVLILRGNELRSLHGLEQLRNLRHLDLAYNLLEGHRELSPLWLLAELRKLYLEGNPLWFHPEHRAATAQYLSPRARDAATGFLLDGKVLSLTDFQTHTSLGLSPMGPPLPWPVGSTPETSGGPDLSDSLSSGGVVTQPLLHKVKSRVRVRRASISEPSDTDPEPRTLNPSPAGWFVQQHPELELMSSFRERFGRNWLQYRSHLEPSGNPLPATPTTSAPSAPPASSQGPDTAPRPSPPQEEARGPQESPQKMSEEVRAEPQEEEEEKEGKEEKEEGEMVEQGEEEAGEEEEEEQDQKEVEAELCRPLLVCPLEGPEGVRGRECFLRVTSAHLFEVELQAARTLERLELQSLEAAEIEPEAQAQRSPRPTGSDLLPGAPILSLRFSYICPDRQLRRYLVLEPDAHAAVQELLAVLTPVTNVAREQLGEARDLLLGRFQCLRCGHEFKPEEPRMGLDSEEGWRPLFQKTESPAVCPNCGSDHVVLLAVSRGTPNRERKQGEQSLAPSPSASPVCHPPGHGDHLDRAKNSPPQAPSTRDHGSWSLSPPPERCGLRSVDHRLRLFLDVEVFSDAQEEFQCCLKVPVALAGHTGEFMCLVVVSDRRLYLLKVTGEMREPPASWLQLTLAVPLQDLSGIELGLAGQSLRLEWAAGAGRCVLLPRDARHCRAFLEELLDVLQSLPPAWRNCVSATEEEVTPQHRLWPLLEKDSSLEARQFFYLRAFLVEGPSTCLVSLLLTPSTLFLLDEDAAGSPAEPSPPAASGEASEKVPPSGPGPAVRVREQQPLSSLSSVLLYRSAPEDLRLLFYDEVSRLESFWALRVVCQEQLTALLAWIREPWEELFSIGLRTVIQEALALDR
Chain of UniProt Q16594 (Q16594 whole entry, looked up): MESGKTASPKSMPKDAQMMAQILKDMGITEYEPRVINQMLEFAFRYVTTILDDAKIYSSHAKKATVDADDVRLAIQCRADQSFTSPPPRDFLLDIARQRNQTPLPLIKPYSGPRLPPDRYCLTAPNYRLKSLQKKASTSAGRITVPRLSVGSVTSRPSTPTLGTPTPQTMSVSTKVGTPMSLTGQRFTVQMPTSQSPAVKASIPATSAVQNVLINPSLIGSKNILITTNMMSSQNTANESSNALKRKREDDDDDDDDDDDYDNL
Chain of UniProt Q08AE8 (Q08AE8 whole entry, looked up): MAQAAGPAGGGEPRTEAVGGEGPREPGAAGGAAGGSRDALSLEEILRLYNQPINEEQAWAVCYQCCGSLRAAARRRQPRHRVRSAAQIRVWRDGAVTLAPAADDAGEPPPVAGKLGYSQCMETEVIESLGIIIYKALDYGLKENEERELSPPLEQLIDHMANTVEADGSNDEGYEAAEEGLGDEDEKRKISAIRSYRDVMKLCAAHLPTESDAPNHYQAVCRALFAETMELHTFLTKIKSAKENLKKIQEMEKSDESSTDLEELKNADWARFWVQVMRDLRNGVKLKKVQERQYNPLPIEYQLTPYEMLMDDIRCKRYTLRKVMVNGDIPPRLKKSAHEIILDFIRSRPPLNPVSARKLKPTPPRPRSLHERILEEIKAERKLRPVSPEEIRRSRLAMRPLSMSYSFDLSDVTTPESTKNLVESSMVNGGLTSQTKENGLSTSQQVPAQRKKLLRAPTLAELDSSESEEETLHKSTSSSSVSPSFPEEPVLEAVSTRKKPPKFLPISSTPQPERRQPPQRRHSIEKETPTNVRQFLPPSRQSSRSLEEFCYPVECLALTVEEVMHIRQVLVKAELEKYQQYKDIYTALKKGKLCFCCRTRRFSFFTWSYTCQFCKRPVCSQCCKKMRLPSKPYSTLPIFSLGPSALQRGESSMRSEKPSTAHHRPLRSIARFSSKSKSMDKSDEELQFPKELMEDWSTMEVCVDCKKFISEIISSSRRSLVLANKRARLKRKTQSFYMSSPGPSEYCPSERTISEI
Chain of UniProt Q6KCM7 (Q6KCM7 whole entry, looked up): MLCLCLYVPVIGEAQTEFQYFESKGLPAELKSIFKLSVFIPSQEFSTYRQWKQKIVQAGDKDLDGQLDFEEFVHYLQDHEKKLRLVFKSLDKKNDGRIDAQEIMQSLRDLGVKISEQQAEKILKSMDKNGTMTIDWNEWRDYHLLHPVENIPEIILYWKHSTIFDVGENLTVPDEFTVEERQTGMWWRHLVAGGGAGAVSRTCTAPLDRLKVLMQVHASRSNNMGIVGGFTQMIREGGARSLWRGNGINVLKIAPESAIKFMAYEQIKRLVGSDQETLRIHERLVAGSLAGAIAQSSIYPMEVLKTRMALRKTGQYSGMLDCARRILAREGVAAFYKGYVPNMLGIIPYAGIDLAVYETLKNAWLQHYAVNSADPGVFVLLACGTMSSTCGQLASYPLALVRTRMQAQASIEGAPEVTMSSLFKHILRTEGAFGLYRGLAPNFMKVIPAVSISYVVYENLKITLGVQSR
Chain of UniProt Q8WU79 (Q8WU79 whole entry, looked up): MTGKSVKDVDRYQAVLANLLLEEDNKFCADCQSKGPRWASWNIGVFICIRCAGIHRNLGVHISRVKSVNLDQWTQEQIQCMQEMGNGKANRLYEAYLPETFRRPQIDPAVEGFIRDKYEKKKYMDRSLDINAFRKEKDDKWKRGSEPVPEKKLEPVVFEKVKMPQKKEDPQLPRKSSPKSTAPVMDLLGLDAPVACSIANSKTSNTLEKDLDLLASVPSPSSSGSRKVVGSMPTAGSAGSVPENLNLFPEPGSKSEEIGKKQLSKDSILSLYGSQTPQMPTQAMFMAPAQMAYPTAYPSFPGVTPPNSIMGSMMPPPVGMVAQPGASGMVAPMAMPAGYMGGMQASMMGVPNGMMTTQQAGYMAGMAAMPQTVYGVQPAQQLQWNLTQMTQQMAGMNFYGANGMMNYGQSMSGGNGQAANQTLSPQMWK
Chain of UniProt Q15506 (Q15506 whole entry, looked up): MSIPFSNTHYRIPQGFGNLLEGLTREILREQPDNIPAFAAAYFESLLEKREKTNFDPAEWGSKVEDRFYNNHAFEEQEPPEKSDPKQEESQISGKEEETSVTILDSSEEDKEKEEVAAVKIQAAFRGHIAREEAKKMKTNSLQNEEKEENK
Chain of UniProt P62316 (P62316 whole entry, looked up): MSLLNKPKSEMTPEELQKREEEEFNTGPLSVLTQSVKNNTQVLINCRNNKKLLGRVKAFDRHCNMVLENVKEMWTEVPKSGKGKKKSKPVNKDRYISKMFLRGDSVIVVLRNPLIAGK

Target	log2 fold change (lapatinib)	log2 fold change (pictilisib)	log2 fold change (crizotinib)	log2 fold change [1]	log2 fold change (duvelisib)	log2 fold change (gandotinib)	log2 fold change (tozasertib)	log2 fold change (doramapimod)	log2 fold change (bafetinib)	log2 fold change [2]
SSU72 (UniProt Q9NP77)	-0.02	0.008	-0.042	-0.288 (active)	-0.004	0.134	-0.074	0.057	-0.052	0.166
STK11IP (UniProt Q8N1F8)	0.022	0.012	-0.022	0.004	-0.052	-0.019	-0.014	0.037	-0.008	0.036
TAF9 (UniProt Q16594)	-0.06	-0.018	-0.004	0.188	0.084	-0.002	0.156	0.001	0.018	-0.057
SMAD9 (UniProt O15198)	-0.056	-0.036	-0.027	-0.047	0.091	0.077	0.091	0.024	0.014	-0.019
SLC39A11 (UniProt Q8N1S5)	-0.054	0.081	0.081	-0.097	-0.002	0.1	0.178	-0.139	0.022	0.013
SPIRE1 (UniProt Q08AE8)	-0.019	0.012	-0.072	-0.281 (active)	-0.021	0.128	-0.023	0.151	-0.031	0.134
SMC2 (UniProt O95347)	-0.019	0.013	-0.028	0.121	-0.009	-0.177	0.014	0.037	-0.02	-0.059
SPA17 (UniProt Q15506)	0.058	-0.012	0.019	-0.498 (active)	0.009	0.303	-0.022	0.054	-0.076	0.25
SPAG5 (UniProt Q96R06)	0.013	-0.004	-0.056	-0.016	0.038	-0.11	0.029	0.036	-0.044	0.058
SYNE2 isoform 2 (UniProt Q8WXH0)	-0.082	-0.103	0.058	-0.93 (active)	0.073	0.296	-0.003	0.183	-0.194	0.397
SMAP2 (UniProt Q8WU79)	-0.017	-0.164	0.102	0.031	-0.008	-0.008	0.054	-0.019	0.051	-0.032
SLC27A2 (UniProt O14975)	0.063	-0.049	-0.092	-0.067	0.031	0.286	0.117	0.064	0.015	-0.014
STOML2 (UniProt Q9UJZ1)	0.013	-0.021	0.028	0.089	0.035	0.015	0.012	-0.032	0.033	-0.023
SHC1 isoform 6 (UniProt P29353)	0.019	-0.057	0.001	0.577 (active)	0.005	-0.106	0.005	0.065	-0.034	-0.175
SLC25A44 (UniProt Q96H78)	-0.031	-0.014	-0.034	-0.069	0.233	0.047	-0.008	-0.01	-0.037	0.166
SLC25A25 isoform 3 (UniProt Q6KCM7)	-0.004	0.021	-0.039	0.013	-0.014	-0.047	0	0.015	0.013	0.043
SH3GL1 (UniProt Q99961)	0.013	0.005	-0.017	0.028	0.023	0.009	0.013	0.025	-0.001	-0.063
STK26 (UniProt Q9P289)	-0.011	0.024	0.007	-0.003	0.005	0.061	0.005	-0.036	-0.015	-0.004
TAF6L (UniProt Q9Y6J9)	-0.044	-0.091	0.035	0.037	0.024	-0.042	0.017	-0.019	-0.009	0.028
SLC7A5 (UniProt Q01650)	-0.004	0.026	-0.069	-0.308 (active)	0.051	0.201 (active)	-0.012	0.019	0.046	0.129
SKA3 (UniProt Q8IX90)	0.009	-0.022	-0.029	-0.008	-0.022	-0.011	-0.008	0.002	0.027	0.034
SNRPD2 (UniProt P62316)	0.017	-0.01	0.016	-0.055	0.018	0.057	-0.014	-0.009	0.078	0.052
STAT2 (UniProt P52630)	0.005	-0.024	-0.146	0.008	0.004	-0.082	0.047	0.037	-0.078	0.093
STK4 (UniProt Q13043)	-0.029	-0.025	0.382	-0.104	0.004	0.504 (active)	0.27	-0.027	-0.053	0.062
SNX6, A0A0A0MRI2	-0.008	0.018	-0.062	0.2	0.003	-0.134	0.022	-0.012	-0.04	-0.088
STK3 isoform 2 (UniProt Q13188)	-0.045	0.02	0.299	-0.029	-0.058	0.468 (active)	0.224	-0.035	0.001	0.122
SPATA5 (UniProt Q8NB90)	-0.017	-0.009	-0.046	-0.027	-0.015	-0.13	0.02	-0.017	-0.05	0.034
SFN (UniProt P31947)	0.018	0.117	0.055	0.347 (active)	-0.029	-0.043	0.006	0.019	0.047	-0.117
SSB (UniProt E7ERC4)	-0.151	-0.15	-0.103	1.41 (active)	0.141	-0.263	-0.028	0.032	-0.271	-0.121
SMC6 (UniProt Q96SB8)	-0.051	-0.06	-0.026	-0.039	0.034	-0.002	0.004	-0.011	0.007	0.029
